# Measurements from PubChem BioAssay (NCATS).
# Results filed as inconclusive are left out. The source made the active and inactive calls. Unless noted, calls follow the shape of the dose curve; as a rule, active = well fitted inhibition curve with a large enough effect; inconclusive = small, poorly fitted or top-dose-only effect; inactive = flat fitted curve, though single readings scatter.
# Key:
# [1] = qHTS drug screen for cell cycle checkpoint inhibitors in PARPi-resistant BRCA-mutant ovarian cancer cell lines. (AID 1963452; calls by dose curve); settings: PEO1/OlaR viability, CellTiter-Glo luminescence, 96 h, stronger effect = lower value
# Outline: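 PEO1, PEO4 and PEO1/OlaR ovarian cancer cells, 600 per well, exposed 96 h at 37C to a dilution series. Viability read by CellTiter-Glo luminescence, normalized to DMSO and empty wells; activity summarized as Z-AUC.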
# [2] = qHTS for identification of novel therapeutic agents for treatment of microphthalmiaassociated transcription factor (MiT) renal cell carcinoma (RCC) (AID 1963991); settings: CellTiter-Glo, 48 h, stronger effect = lower value
# Outline: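 Three TFE3-fusion RCC cell lines (UOK109, UOK124, UOK145), 500 cells/well, were exposed to the 1912-compound MIPE 4.0 library for 48 hours at 37 C. Viability was read by CellTiter-Glo luminescence, normalised to DMSO (100%) and empty wells (0%), with 11-concentration curve fits.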
# [3] = qHTS profiling for inhibitors of Plasmodium falciparum proliferation (AID 504749);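 also: 0% = DMSO vehicle and full inhibition = artemisinin control; nearly all actives have a fitted effect of over 60% in size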; settings: P. falciparum in erythrocytes, SYBR Green DNA, 72 h, at 28.7 µM (top of the series)
# Outline: (§1)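 Three-day growth assay of blood-stage parasites in erythrocytes (0.3% parasitemia, 2.5% hematocrit) at 37 C, 5% CO2, quantified by SYBR Green DNA staining after overnight detergent lysis.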
# 3D7 = assay: as above; settings: P. falciparum in erythrocytes, SYBR Green DNA, 72 h; series mostly up to 28.7 µM
# Outline: as §1
# 7G8 = assay: as above; settings: P. falciparum in erythrocytes, SYBR Green DNA, 72 h; series mostly up to 28.7 µM
# Outline: as §1
# AA1029 = assay: as above; settings: P. falciparum in erythrocytes, SYBR Green DNA, 72 h; series mostly up to 28.7 µM
# Outline: as §1
# AS120 = assay: as above; settings: P. falciparum in erythrocytes, SYBR Green DNA, 72 h; series mostly up to 28.7 µM
# Outline: as §1
# ATS189 = assay: as above; settings: P. falciparum in erythrocytes, SYBR Green DNA, 72 h; series mostly up to 28.7 µM
# Outline: as §1
# ATS95 = assay: as above; settings: P. falciparum in erythrocytes, SYBR Green DNA, 72 h; series mostly up to 28.7 µM
# Outline: as §1
# C2A = assay: as above; settings: P. falciparum in erythrocytes, SYBR Green DNA, 72 h; series mostly up to 28.7 µM
# Outline: as §1
# CP185 = assay: as above; settings: P. falciparum in erythrocytes, SYBR Green DNA, 72 h; series mostly up to 28.7 µM
# Outline: as §1
# CP191 = assay: as above; settings: P. falciparum in erythrocytes, SYBR Green DNA, 72 h; series mostly up to 28.7 µM
# Outline: as §1
# CP192 = assay: as above; settings: P. falciparum in erythrocytes, SYBR Green DNA, 72 h; series mostly up to 28.7 µM
# Outline: as §1
# CP194 = assay: as above; settings: P. falciparum in erythrocytes, SYBR Green DNA, 72 h; series mostly up to 28.7 µM
# Outline: as §1
# CP201 = assay: as above; settings: P. falciparum in erythrocytes, SYBR Green DNA, 72 h; series mostly up to 28.7 µM
# Outline: as §1
# CP203 = assay: as above; settings: P. falciparum in erythrocytes, SYBR Green DNA, 72 h; series mostly up to 28.7 µM
# Outline: as §1
# CP211 = assay: as above; settings: P. falciparum in erythrocytes, SYBR Green DNA, 72 h; series mostly up to 28.7 µM
# Outline: as §1
# CP215 = assay: as above; settings: P. falciparum in erythrocytes, SYBR Green DNA, 72 h; series mostly up to 28.7 µM
# Outline: as §1
# CP217 = assay: as above; settings: P. falciparum in erythrocytes, SYBR Green DNA, 72 h; series mostly up to 28.7 µM
# Outline: as §1
# [4] = measured here: PEO1 parental Z-AUC
# [5] = TFE3-RCC UOK109 viability, measured here: UOK109 Z-AUC
# [6] = TFE3-RCC viability, measured here: UOK124 Z-AUC
# [7] = TFE3-RCC viability, measured here: UOK145 Z-AUC
smiles,measurement,setting,value
Nc1nc(=S)c2[nH]cnc2[nH]1,Z-AUC,[1],0.0206 (inactive)
same,Z-AUC,[1]; [4],-0.887
same,Z-AUC,[1]; measured here: PEO4 Z-AUC,-1.01
NC(=O)c1ccc2[nH]ccc2c1,Z-AUC,[1],-0.236 (inactive)
same,Z-AUC,[1]; [4],-0.451
same,Z-AUC,[1]; measured here: PEO4 Z-AUC,-0.798
Cc1ccc(S(=O)(=O)N[C@@H](Cc2ccccc2)C(=O)CCl)cc1,Z-AUC,[1],1.05 (inactive)
same,Z-AUC,[1]; [4],1.44
same,Z-AUC,[1]; measured here: PEO4 Z-AUC,1.24
O=C(O)CCn1c2c(c3ccccc31)C[C@H](NS(=O)(=O)c1ccc(F)cc1)CC2,Z-AUC,[1],0.321 (inactive)
same,Z-AUC,[1]; [4],0.0173
same,Z-AUC,[1]; measured here: PEO4 Z-AUC,0.558
CCC(=O)O[C@]1(C(=O)SCF)[C@H](C)C[C@H]2[C@@H]3C[C@H](F)C4=CC(=O)C=C[C@]4(C)[C@@]3(F)[C@@H](O)C[C@@]21C,Z-AUC,[1],-1.29 (inactive)
same,Z-AUC,[1]; [4],-0.0288
same,Z-AUC,[1]; measured here: PEO4 Z-AUC,-0.807
Cc1c(-c2ccc(O)cc2)n(Cc2ccc(OCCN3CCCCCC3)cc2)c2ccc(O)cc12,Z-AUC,[1],1.04 (inactive)
same,Z-AUC,[1]; [4],0.798
same,Z-AUC,[1]; measured here: PEO4 Z-AUC,0.376
CC(C(=O)O)c1ccc2c(c1)CC(=O)c1ccccc1S2 (centres undefined),Z-AUC,[1],1.18 (inactive)
same,Z-AUC,[1]; [4],0.703
same,Z-AUC,[1]; measured here: PEO4 Z-AUC,0.789
Clc1ccccc1CN1CCc2sccc2C1,Z-AUC,[1],0.114 (inactive)
same,Z-AUC,[1]; [4],0.0683
same,Z-AUC,[1]; measured here: PEO4 Z-AUC,0.329
same,z-score,[2]; [5],0.71
same,z-score,[2]; [6],0.609
same,z-score,[2]; [7],0.692
COC(=O)Nc1nc2ccc(S(=O)c3ccccc3)cc2[nH]1 (centres undefined),Z-AUC,[1],0.889 (inactive)
same,Z-AUC,[1]; [4],0.292
same,Z-AUC,[1]; measured here: PEO4 Z-AUC,0.543
C[C@@H](CN1CC(=O)NC(=O)C1)N1CC(=O)NC(=O)C1,Z-AUC,[1],1.24 (inactive)
same,Z-AUC,[1]; [4],1.43
same,Z-AUC,[1]; measured here: PEO4 Z-AUC,0.873
NC1(c2ccc(-c3nc4ccn5c(=O)[nH]nc5c4cc3-c3ccccc3)cc2)CCC1,Z-AUC,[1],0.493 (inactive)
same,Z-AUC,[1]; [4],0.0138
same,Z-AUC,[1]; measured here: PEO4 Z-AUC,-0.184
CCOC(=O)[C@H](CCc1ccccc1)N[C@H]1CCc2ccccc2N(CC(=O)O)C1=O,Z-AUC,[1],-0.332 (inactive)
same,Z-AUC,[1]; [4],-0.731
same,Z-AUC,[1]; measured here: PEO4 Z-AUC,-0.74
CC1=NN(c2ccccc2)C(=O)C1,Z-AUC,[1],0.285 (inactive)
same,Z-AUC,[1]; [4],0.838
same,Z-AUC,[1]; measured here: PEO4 Z-AUC,1.05
same,z-score,[2]; [5],-4.96
same,z-score,[2]; [6],0.556
same,z-score,[2]; [7],-3.3
same,"activity, negative = inhibition",[3]; parasite line A,3.27% (inactive)
same,"activity, negative = inhibition",[3]; parasite line B,-12.4% (inactive)
same,Potency,3D7,inactive
same,Potency,7G8,inactive
same,Potency,AA1029,inactive
same,Potency,AS120,inactive
same,Potency,ATS189,inactive
same,Potency,ATS95,inactive
same,Potency,C2A,inactive
same,Potency,CP185,inactive
same,Potency,CP191,inactive
same,Potency,CP192,inactive
same,Potency,CP194,inactive
same,Potency,CP201,inactive
same,Potency,CP203,inactive
same,Potency,CP211,inactive
same,Potency,CP215,inactive
same,Potency,CP217,inactive
C[C@@H]1CN(c2c(F)c(N)c3c(=O)c(C(=O)O)cn(C4CC4)c3c2F)C[C@H](C)N1,Z-AUC,[1],1.35 (inactive)
same,Z-AUC,[1]; [4],1.39
same,Z-AUC,[1]; measured here: PEO4 Z-AUC,1.15
same,z-score,[2]; [5],1.8
same,z-score,[2]; [6],2.67
same,z-score,[2]; [7],1.6
O=C(NCC1CN(c2ccc(N3CCOCC3=O)cc2)C(=O)O1)c1ccc(Cl)s1 (centres undefined),Z-AUC,[1],-0.884 (inactive)
same,Z-AUC,[1]; [4],-0.579
same,Z-AUC,[1]; measured here: PEO4 Z-AUC,-0.444
same,z-score,[2]; [5],0.607
same,z-score,[2]; [6],0.69
same,z-score,[2]; [7],0.507
O=NN(CCCl)C(=O)NC1CCCCC1,Z-AUC,[1],0.23 (inactive)
same,Z-AUC,[1]; [4],1.4
same,Z-AUC,[1]; measured here: PEO4 Z-AUC,1.4
same,z-score,[2]; [5],0.385
same,z-score,[2]; [6],1.51
same,z-score,[2]; [7],1.28
same,"activity, negative = inhibition",[3]; parasite line A,5.42% (inactive)
same,"activity, negative = inhibition",[3]; parasite line B,5.97% (inactive)
same,Potency,3D7,inactive
same,Potency,7G8,inactive
same,Potency,AA1029,inactive
same,Potency,AS120,inactive
same,Potency,ATS189,inactive
same,Potency,ATS95,inactive
same,Potency,C2A,inactive
same,Potency,CP185,inactive
same,Potency,CP191,inactive
same,Potency,CP192,inactive
same,Potency,CP194,inactive
same,Potency,CP201,inactive
same,Potency,CP203,inactive
same,Potency,CP211,inactive
same,Potency,CP215,inactive
same,Potency,CP217,inactive
